# Screening data from PubChem.
# DSG3 Ab inh: inhibitors of pemphigus antibody binding to DSG3, primary screen, biochemical, bead-based, flow cytometry, scFv-GFP | binding (percent of control), % at 10 µM | Desmoglein-3 (Homo sapiens), P32926 | AID 588358, 2011 | DSG3-coupled beads, scFv-anti-DSG3-GFP binding; stronger effect = lower value | 310,000 tested, 0.48% active;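 active = binding more than 3 SD below its plate's average and above zero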;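 also: hits lower antibody fragment binding to DSG3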
# Target sequence (P32926 whole entry, looked up, the tested form may be a part): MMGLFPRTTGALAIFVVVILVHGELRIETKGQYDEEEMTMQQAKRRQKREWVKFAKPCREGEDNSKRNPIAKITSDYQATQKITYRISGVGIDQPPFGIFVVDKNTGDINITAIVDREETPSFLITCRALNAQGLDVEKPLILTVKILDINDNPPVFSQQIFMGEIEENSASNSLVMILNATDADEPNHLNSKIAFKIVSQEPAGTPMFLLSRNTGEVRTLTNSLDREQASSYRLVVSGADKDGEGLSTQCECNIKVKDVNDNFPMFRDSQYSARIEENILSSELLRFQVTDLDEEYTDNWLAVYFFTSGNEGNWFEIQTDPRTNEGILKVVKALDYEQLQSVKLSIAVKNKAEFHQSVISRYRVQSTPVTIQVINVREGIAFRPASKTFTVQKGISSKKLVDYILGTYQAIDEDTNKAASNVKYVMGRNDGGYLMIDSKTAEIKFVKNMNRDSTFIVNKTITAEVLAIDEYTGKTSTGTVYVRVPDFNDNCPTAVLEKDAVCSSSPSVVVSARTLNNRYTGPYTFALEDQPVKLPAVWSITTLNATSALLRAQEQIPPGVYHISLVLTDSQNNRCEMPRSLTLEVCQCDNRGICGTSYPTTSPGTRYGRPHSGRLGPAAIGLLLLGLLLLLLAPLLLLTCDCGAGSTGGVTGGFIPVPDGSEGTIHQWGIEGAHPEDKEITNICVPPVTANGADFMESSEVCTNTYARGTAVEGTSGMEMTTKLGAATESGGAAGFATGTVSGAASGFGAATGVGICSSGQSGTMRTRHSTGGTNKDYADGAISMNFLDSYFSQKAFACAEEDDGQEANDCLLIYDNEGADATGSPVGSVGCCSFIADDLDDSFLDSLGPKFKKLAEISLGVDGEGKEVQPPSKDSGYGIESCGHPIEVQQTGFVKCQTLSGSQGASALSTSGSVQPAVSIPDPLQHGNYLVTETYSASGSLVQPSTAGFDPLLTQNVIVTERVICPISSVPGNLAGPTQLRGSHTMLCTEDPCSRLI
# rCAG RNA binder: binders of r(CAG) RNA repeats, primary screen, biochemical, fluorescence | r(CAG) RNA repeat, TO-PRO-1 dye displacement fluorescence | inhibition, % at 3 µM | 370,000 tested, 1.3% active;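 active = inhibition above the plate cutoff, the mean of all test compounds on that plate plus 3 SD, cut at about 35% in these data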;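 also: 0% = DMSO alone and 100% = 100 µM mitoxantrone as full dye displacement; higher means more dye released from RNA so lower well fluorescence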
# KLK7 zymogen act: proKLK7 zymogen activators, primary screen, biochemical, fluorescence intensity; Kallikrein-7 (Homo sapiens), P49862; purified proKLK7, EDANS-DABCYL substrate fluorescence; 100% is mature enzyme control, 0% vehicle; activation, % at 7 µM; 370,000 tested, 0.9% active;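 active = activation above the mean of all tested compounds plus 3 SD, computed per campaign excluding outliers beyond control limits, cut at about 13% in these data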
# ADAM10 inh: human ADAM10 inhibitors, primary screen, biochemical, QFRET, HTS; recombinant ADAM10, EDANS/DABCYL FRET peptide cleavage, 3 h; AID 720582, 2013; inhibition, % at 7 µM; Disintegrin and metalloproteinase domain-containing protein 10 (Homo sapiens), O14672; 370,000 tested, 0.62% active;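 active = inhibition above a per-campaign cutoff equal to the mean of compounds falling between control-based bounds plus 3 SD, cut at about 20% in these data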;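 also: 0% = DMSO wells while the 100% control is not disclosed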
# MPTP block: mitochondrial permeability transition pore inhibitors, primary screen, biochemical, isolated mouse mitochondria, absorbance. Ca2+ swelling absorbance, 30 min. inhibition, % at 10 µM. 360,000 tested, 1.4% active;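 active = inhibition of 50% or more, scaled per plate between neutral and stimulator controls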;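 also: 0% = DMSO wells given calcium and 100% = 1 mM EGTA wells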
# ADAM17 inh: ADAM17 inhibitors, primary screen, biochemical, QFRET | recombinant ADAM17, EDANS/DABCYL FRET peptide cleavage | inhibition, % at 6.95 µM | 370,000 tested, 0.83% active;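 active = inhibition above the mean of compounds lying between control limits plus 3 SD, set per campaign, cut at about 8.5% in these data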;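 also: 0% = DMSO-only wells as the low control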
# rCAG bind conf: small molecules binding CAG repeat RNA – biochemical, fluorescence, confirmation | r(CAG) RNA repeat, TO-PRO-1 dye displacement fluorescence | 4,300 tested, 70% active | inhibition, % at 3 µM | shares compounds with rCAG RNA binder | AID 652065, 2013;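 active = inhibition above a per-plate cutoff, the mean inhibition of sample wells plus 3 SD, cut at about 35% in these data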;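 also: loss of TO-PRO-1 fluorescence as compound displaces dye from 1x1 AA loop RNA; 0% = DMSO only wells and 100% = 100 µM mitoxantrone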
# DNA CAG counter: displacement of TO-PRO-1 from CAG DNA duplex, counter-screen for rCAG RNA repeat binder project, biochemical, fluorescence, TO-PRO-1 dye, d(CAG) DNA oligo; shares compounds with rCAG RNA binder; d(CAG) DNA oligo TO-PRO-1 dye displacement; inhibition, % at 3 µM; 4,300 tested, 94% active; AID 652068, 2013;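 active = inhibition above its plate's cutoff, the mean test-well inhibition plus 3 SD, cut at about 4.8% in these data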;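 also: 0% = DNA dye mix with DMSO and 100% = 100 µM mitoxantrone; hits displace the dye from DNA and so lower well fluorescence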
# dCAG dye DR: inhibitors of DNA CAG/GTC TO-PRO-1 complex, dose response, counter-screen for rCAG RNA repeat binder project, biochemical, fluorescence, TO-PRO-1 dye | IC50, µM | 250 tested, 20% active | shares compounds with rCAG RNA binder | DNA CAG/GTC duplex TO-PRO-1 dye displacement fluorescence | AID 686960, 2013; in the data active = IC50 below about 10 µM
# Starred values were filed as active, the others as inactive; i = inactive; · = no result given. Rows were chosen to be rich in hits. Some 4.7% of all compounds tested hit in one or more screens of this group.
SMILES,DSG3 Ab inh,rCAG RNA binder,KLK7 zymogen act,ADAM10 inh,MPTP block,ADAM17 inh,rCAG bind conf,DNA CAG counter,others
Cc1cc(OCC(=O)NNC(=O)c2cccs2)ccc1Br,·,1,0,2,0,-2,·,·,
Cc1cccc(NC(=O)CN2C(=O)N/C(=C\c3ccc(-c4cccc(C(=O)O)c4)o3)C2=O)c1,97,69*,1,-27,4,-9,73*,37*,
COc1ccc(-n2cc(COC(=O)NCCc3ccccc3)nn2)cc1,·,1,0,-1,·,-3,·,·,
O=C(CCNC(=O)c1ccccc1)Nc1ccc(S(=O)(=O)Nc2ncccn2)cc1,121,1,0,-7,0,-7,·,·,
Cc1noc(C)c1C(C)C1=CCCCC1 (centres undefined),·,3,0,4,·,-2,·,·,
O=C(O)c1cccc(S(=O)(=O)N2CCCC(c3nc4c(nnn4Cc4ccccc4Cl)c(=O)[nH]3)C2)c1 (centres undefined),91,43*,0,-6,-2,-3,30,9.3*,
O=c1c2ccccc2c(/C=N/n2cnnc2)c(O)n1-c1ccccc1,89,21,1,-9,2,2,·,·,
Cc1ccc2c(CN3CC(C)CC(C)C3)cc(=O)oc2c1 (centres undefined),101,-1,0,-2,0,-5,·,·,
CC(=O)N1C[C@@H](CO)[C@@H]2C[C@H]1c1ccccc1N2C,·,0,1,-12,·,-7,·,·,
Cc1noc(NS(=O)(=O)c2ccc(NC(=O)c3cc(=O)c4ccccc4o3)cc2)c1C,93,37*,-1,-8,1,0,13,2,
O=S(=O)(Nc1ncccn1)c1ccc(NC(=S)NCCc2ccc(Cl)cc2)cc1,101,38*,0,13,-1,2,10,2,
CC1(C)CC[C@]2(C(=O)O[C@@H]3OC(CO)[C@@H](O)[C@H](O)[C@H]3O)CC[C@]3(C)C(=CCC4[C@@]5(C)CC[C@H](O[C@@H]6OC(C(=O)O)[C@@H](O)[C@H](O)[C@H]6O)C(C)(C)C5CC[C@]43C)[C@@H]2C1 (some centres undefined),109,46*,0,-14,0,-3,45*,12*,dCAG dye DR=>30
CCCS(=O)(=O)NC(=O)C1(C)CCCN(C(=O)c2cccnc2Oc2ccccc2)C1 (centres undefined),·,3,0,11,0,3,·,·,
O=C(O)C(Cc1ccccc1)N1C(=O)c2ccccc2C1=O (centres undefined),96,1,0,-3,-1,-7,·,·,
Cc1ccccc1Nc1nc(N)nc(CSc2nc3ccccc3s2)n1,97,5,0,10,0,3,·,·,
Cc1ccc(Nc2nc3c([nH]2)c(=O)n(C)c(=O)n3C)cc1,96,51*,0,5,2,-1,14,14*,
CC1CCCN(C(=O)COC(=O)c2cc(Br)ccc2O)C1 (centres undefined),98,1,3,-22,0,-6,·,·,
